Assay results: ChEMBL document CHEMBL2218924, “A broad activity screen in support of a chemogenomic map for kinase signalling research and drug discovery” (Biochem J, 2013)

What follows are molecules tested against Protein-tyrosine kinase 2-beta (Homo sapiens) (UniProt Q14289). Settings: at 10 µM.
Protein-tyrosine kinase 2-beta (Homo sapiens), sequence (Q14289 whole entry, looked up): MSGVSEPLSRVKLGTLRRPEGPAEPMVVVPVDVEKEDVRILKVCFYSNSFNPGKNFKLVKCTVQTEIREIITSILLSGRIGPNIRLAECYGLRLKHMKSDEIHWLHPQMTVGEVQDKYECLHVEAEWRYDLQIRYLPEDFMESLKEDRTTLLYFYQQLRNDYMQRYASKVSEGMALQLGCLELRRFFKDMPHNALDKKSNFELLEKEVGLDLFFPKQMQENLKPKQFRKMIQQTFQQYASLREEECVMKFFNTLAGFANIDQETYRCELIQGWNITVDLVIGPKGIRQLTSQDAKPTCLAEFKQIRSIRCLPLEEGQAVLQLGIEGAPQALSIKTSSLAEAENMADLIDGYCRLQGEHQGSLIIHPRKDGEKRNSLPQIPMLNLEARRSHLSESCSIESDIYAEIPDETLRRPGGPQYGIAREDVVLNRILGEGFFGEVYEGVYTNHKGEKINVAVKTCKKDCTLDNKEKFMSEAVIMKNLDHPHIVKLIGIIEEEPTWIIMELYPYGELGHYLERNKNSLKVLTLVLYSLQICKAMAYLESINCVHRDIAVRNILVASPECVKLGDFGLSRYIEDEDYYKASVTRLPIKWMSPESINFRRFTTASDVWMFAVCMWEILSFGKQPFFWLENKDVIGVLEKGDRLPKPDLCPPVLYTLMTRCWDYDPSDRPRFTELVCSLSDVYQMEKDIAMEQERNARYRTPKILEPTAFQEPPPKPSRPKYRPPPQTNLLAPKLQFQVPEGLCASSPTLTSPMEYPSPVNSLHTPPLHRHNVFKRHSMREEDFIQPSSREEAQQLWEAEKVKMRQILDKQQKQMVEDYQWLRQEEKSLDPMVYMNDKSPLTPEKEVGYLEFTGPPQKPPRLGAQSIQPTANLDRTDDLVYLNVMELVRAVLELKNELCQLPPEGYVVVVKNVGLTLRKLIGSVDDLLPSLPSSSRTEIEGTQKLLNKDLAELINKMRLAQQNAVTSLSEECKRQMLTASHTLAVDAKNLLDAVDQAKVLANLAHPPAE
In the case of `O=C1NC(=O)C(c2cn(CCCO)c3ncccc23)=C1c1cnccn1`, the residual activity is reported as 79%.
Work on `CCN(CC)CCNC(=O)c1c(C)[nH]c(/C=C2\C(=O)Nc3ccc(Cl)cc32)c1C` yielded a residual activity of 3%.
Work on `O=C1Nc2ccccc2/C1=C\c1c(Cl)[nH]c2ccccc12` yielded a residual activity of 65%.
For `COc1cc2c(cc1OC)-c1n[nH]c(Nc3cccc(F)c3)c1C2`, the residual activity was 32%.
For `N#C/C(=C1/Nc2ccccc2S1)c1ccnc(NCCc2cccnc2)n1`, the residual activity was 58%.
For `COc1ccc(CNC(=O)Nc2ncc([N+](=O)[O-])s2)cc1`, the residual activity was 77%.
Molecule `O=C1NC(=O)C(c2c[nH]c3ccccc23)=C1c1c[nH]c2ccccc12` has a residual activity of 28%.
`Oc1cccc(-c2nc(N3CCOCC3)c3oc4ncccc4c3n2)c1` showed a residual activity of 95%.
`N#C/C(=C\c1ccc(O)c(O)c1)C(=O)NCc1ccccc1` showed a residual activity of 101%.
Molecule `O=C(Nc1ccc(Cl)cc1)c1ccccc1NCc1ccncc1` has a residual activity of 74%.
`COc1cc2nccc(Oc3ccc(NC(=O)Nc4cc(C)on4)c(Cl)c3)c2cc1OC` showed a residual activity of 8%.
Work on `Nc1nc(Nc2ccc(S(N)(=O)=O)cc2)nn1C(=O)c1c(F)cccc1F` yielded a residual activity of 14%.
In the case of `NCCNc1ncc(C(N)=O)c(Nc2cccc(C(F)(F)F)c2)n1`, the residual activity is reported as 3%.
`CCCCc1c(-c2ccc(OC)cc2)[nH]c2nccnc12` gave a residual activity of 32%.
Molecule `O=C1NC(=O)C(c2cn(CCCn3ccnc3)c3ccccc23)=C1Nc1ccccc1` has a residual activity of 81%.
With `O=C(c1cc2cc(O)ccc2[nH]1)c1cc2cc(O)ccc2[nH]1` the residual activity was 20%.
`c1ccc(-c2cnc(Nc3ccc(OCCN4CCCC4)cc3)s2)cc1` was tested, and the residual activity was 43%.
`O=C(Nc1nc2ccccc2n1CCN1CCOCC1)c1cccc([N+](=O)[O-])c1` gave a residual activity of 86%.
`COc1ccc2c(c1)c(C1=C(c3c[nH]c4ccccc34)C(=O)NC1=O)cn2CCCN(C)C` gave a residual activity of 32%.
For `Cn1c2ccccc2c2c3c(c4c5ccccc5n(CCC#N)c4c21)CNC3=O`, the residual activity was 4%.
